The panel holds about 79,000 compounds, 15% with a hit somewhere; the sample as a whole holds those more often. The source made the active and inactive calls. Cut-off read from the data, not from the text of the source: active = growth inhibition above about 70%; inactive = the rest.
Assays:
[1] = NCI Yeast Anticancer Drug Screen. Data for the wt1 strain (AID 149);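 note: 0% = growth of vehicle-treated wt1 cultures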; details: S. cerevisiae wt1 strain (SPY 50644) growth inhibition, hits give high values
Procedure, shortened: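 Using yeast strain wt1, compound-induced growth inhibition was determined against vehicle-treated cultures.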

[2] = NCI Yeast Anticancer Drug Screen. Data for the rad50EPP+ strain (AID 151);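 note: 0% = growth of vehicle-treated control cultures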; details: S. cerevisiae rad50 mutant strain, hits give high values
Procedure, shortened: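 Strain rad50EPP+; compound exposure; % growth inhibition vs vehicle.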

[3] = NCI Yeast Anticancer Drug Screen. Data for the mgt1 strain (AID 153); details: S. cerevisiae mgt1 mutant growth inhibition, hits give high values
Procedure, shortened: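 Read-out: yeast growth inhibition vs vehicle control. Strain mgt1, drawn from a panel altered in DNA damage repair or cell cycle control.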

[4] = NCI Yeast Anticancer Drug Screen. Data for the rad50 strain (AID 155);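 note: 0% = growth of vehicle-only cultures of the same strain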; details: S. cerevisiae rad50 strain growth inhibition, hits give high values
Procedure, shortened: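 Relative growth inhibition (compound vs vehicle) was measured in yeast with a defined repair-gene alteration.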

[5] = NCI Yeast Anticancer Drug Screen. Data for the mec2-1 strain (AID 157); details: S. cerevisiae mec2-1 strain, hits give high values
Procedure, shortened: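 Cells of the genetically defined mec2-1 yeast strain are incubated with test compound. Inhibition of growth is calculated against vehicle-treated controls.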

[6] = NCI Yeast Anticancer Drug Screen. Data for the rad14 strain (AID 159);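 note: 0% = growth of vehicle-treated control cultures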; details: S. cerevisiae rad14 strain growth inhibition, hits give high values
Procedure, shortened: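 Screen for anticancer potential: a yeast strain altered in DNA damage repair is grown with compound, and reduced growth is quantified against vehicle controls.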

[7] = NCI Yeast Anticancer Drug Screen. Data for the sgs1 mgt1 strain (AID 161);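 note: 0% = growth of cultures given vehicle only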; details: S. cerevisiae sgs1 mgt1 strain, hits give high values
Procedure, shortened: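 Mutant yeast exposed to compound; growth scored against vehicle-only wells.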

[8] = NCI Yeast Anticancer Drug Screen. Data for the CLN2oe strain (AID 163);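 note: 0% = growth of vehicle-only control cultures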; details: S. cerevisiae CLN2oe strain, hits give high values
Procedure, shortened: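 Strain altered in cell-cycle control, incubated with compound; growth compared to solvent-treated controls.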

[9] = NCI Yeast Anticancer Drug Screen. Data for the cln2 rad14 strain (AID 165);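 note: 0% = growth equal to vehicle treated cultures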; details: S. cerevisiae cln2 rad14 strain, hits give high values
Procedure, shortened: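 The screen exposed genetically defined yeast (cln2 rad14) to test compounds and scored growth inhibition relative to vehicle-treated controls.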

[10] = NCI Yeast Anticancer Drug Screen. Data for the bub3 strain (AID 167); details: S. cerevisiae bub3 mutant strain, hits give high values
Procedure, shortened: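 Screening used yeast with an engineered genetic alteration affecting cell cycle control. Compound-exposed cultures were compared with vehicle cultures, and reduced growth was taken as inhibition.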

[11] = NCI Yeast Anticancer Drug Screen. Data for the wt2 strain (AID 169);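 note: 0% = growth of vehicle-treated yeast cultures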; details: S. cerevisiae wt2 strain growth inhibition, hits give high values
Procedure, shortened: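 Steps: yeast strain treated with compound; growth recorded; inhibition calculated relative to cultures given vehicle alone.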

[12] = NCI Yeast Anticancer Drug Screen. Data for the mlh1 strain (AID 171);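 note: 0% = growth of vehicle-treated control cultures of the same strain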; details: S. cerevisiae mlh1 strain growth inhibition, hits give high values
Procedure, shortened: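 Yeast screen: mutant strain plus compound, growth scored against vehicle control wells.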

[13] = NCI Yeast Anticancer Drug Screen. Data for the sgs1 strain (AID 173);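 note: 0% = growth of vehicle-only control cultures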; details: S. cerevisiae sgs1 mutant, hits give high values
Procedure, shortened: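 Inhibition of yeast growth served as the measure. The mutant strain was treated with each compound, and growth was normalised to cultures receiving vehicle alone.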

[14] = NCI Yeast Anticancer Drug Screen. Data for the mlh1 rad18 strain (AID 175); details: S. cerevisiae mlh1 rad18 strain growth inhibition, hits give high values
Procedure, shortened: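 Compound-treated yeast growth, normalised to vehicle controls. Strain bears defined DNA repair mutations.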

[15] = NCI Yeast Anticancer Drug Screen. Data for the rad18 strain (AID 177); details: S. cerevisiae rad18 mutant growth inhibition, hits give high values
Procedure, shortened: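 Inhibition values reflect reduced yeast growth compared with vehicle-treated controls, using a strain engineered with a DNA damage repair defect.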

[16] = at 5.0 µM (retest, dose inferred, filed as 0.5)
[17] = at 50.0 µM (retest, dose inferred, filed as 5.0)

Measured: growth inhibition

c1ccc2cc(OCC3CO3)c(OCC3CO3)cc2c1 (stereo not drawn)
active: [2]; at 100.0 µM 81% | [4]; [17] 91% | [4]; at 100.0 µM 83% | [6]; at 100.0 µM 82% | [7]; [16] 76% | [7]; [17] 93% | [7]; at 50.0 µM 76.8% | [13]; at 11.0 µM 70% | [13]; at 33.0 µM 82% | [13]; at 100.0 µM 84% | [14]; [16] 84% | [14]; [17] 96% | [14]; at 50.0 µM 81.7% | [15]; at 33.0 µM 86% | [15]; at 100.0 µM 92%
inactive: [1]; at 1.2 µM -21% | [1]; at 3.7 µM -21% | [1]; at 11.0 µM -24% | [1]; at 33.0 µM -16% | [1]; at 100.0 µM -2% | [2]; at 1.2 µM -21% | [2]; at 3.7 µM -4% | [2]; at 11.0 µM 22% | [2]; at 33.0 µM 59% | [3]; at 1.2 µM -43% | [3]; at 3.7 µM -25% | [3]; at 11.0 µM -4% | [3]; at 33.0 µM -21% | [3]; at 100.0 µM 11% | [4]; at 1.2 µM -26% | [4]; at 3.7 µM -21% | [4]; [16] 56% | [4]; at 11.0 µM 3% | [4]; at 33.0 µM 59% | [4]; at 50.0 µM 57.1% | [5]; at 1.2 µM -29% | [5]; at 3.7 µM -18% | [5]; [16] 27% | [5]; at 11.0 µM -29% | [5]; at 33.0 µM 1% | [5]; [17] 67% | [5]; at 50.0 µM 58.8% | [5]; at 100.0 µM 64% | [6]; at 1.2 µM -21% | [6]; at 3.7 µM -8% | [6]; at 11.0 µM 1% | [6]; at 33.0 µM 35% | [8]; at 1.2 µM -10% | [8]; at 3.7 µM -2% | [8]; at 11.0 µM -11% | [8]; at 33.0 µM -6% | [8]; at 100.0 µM 35% | [9]; [16] 14% | [9]; [17] 63% | [9]; at 50.0 µM 60.7% | [10]; at 1.2 µM -22% | [10]; at 3.7 µM -26% | [10]; [16] 19% | [10]; at 11.0 µM -24% | [10]; at 33.0 µM -22% | [10]; [17] 29% | [10]; at 50.0 µM -7.95% | [10]; at 100.0 µM 0% | [11]; at 1.2 µM -38% | [11]; at 3.7 µM -33% | [11]; at 11.0 µM -37% | [11]; at 33.0 µM -19% | [11]; at 100.0 µM 0% | [12]; at 1.2 µM -37% | [12]; at 3.7 µM -32% | [12]; at 11.0 µM -33% | [12]; at 33.0 µM -26% | [12]; at 100.0 µM 14% | [13]; at 1.2 µM -2% | [13]; at 3.7 µM 37% | [15]; at 1.2 µM -8% | [15]; at 3.7 µM 33% | [15]; at 11.0 µM 69%

Source: PubChem BioAssay (NCI)
